From PubChem BioAssay (NCATS)
Records with an inconclusive call do not appear. Activity calls are given as the source filed them. Calls come from the whole dose curve; as a rule, active = well fitted inhibition curve with a large enough effect; inconclusive = small, poorly fitted or top-dose-only effect; inactive = flat fitted curve, though single readings scatter.

System: CRL-7250
Assay: qHTS assay to identify novel small-molecules to repurpose for Merkel cell carcinoma treatment (AID 1296009); note: nearly all actives have a fitted effect of over 60% in size
Conditions: MCC and control cell lines, CellTiter-Glo viability, 72 h; at 44.8 µM (top of the series) unless noted
Method in brief: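 Cell viability, measured as CellTiter-Glo luminescence, was normalized between DMSO and no-cell wells. The cells had been exposed to 8- or 11-point compound dilutions for 72 hr at 37 degree celsius.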

SMILES	outcome
CNC(=O)CN(CCN(CCN(CC(=O)[O-])CC(=O)NC)CC(=O)[O-])CC(=O)[O-].O.[Gd+3]	inactive
Fc1ccc(C(c2ccc(F)cc2)N2CCNCC2)cc1	inactive
C(=C\c1ccccc1)/CN1CCN(C(c2ccccc2)c2ccccc2)CC1	inactive
CCOc1ccccc1O[C@H](c1ccccc1)[C@H]1CNCCO1	inactive
CNC(=O)Oc1ccc2c(c1)[C@]1(C)CCN(C)[C@@H]1N2C	inactive
CCCCC(=O)O[C@]1(C(=O)CO)[C@@H](C)C[C@H]2[C@@H]3CCC4=CC(=O)C=C[C@]4(C)[C@@]3(F)[C@@H](O)C[C@@]21C	inactive
O=S(=O)(c1cccc2cnccc12)N1CCCNCC1	inactive
COc1cc([C@H]2Oc3cc([C@H]4Oc5cc(O)cc(O)c5C(=O)[C@@H]4O)ccc3O[C@@H]2CO)ccc1O	inactive
CC(=O)OCC(=O)Nc1cc(C#N)cc(NC(=O)COC(C)=O)c1Cl	inactive
CO/N=C(\C(=O)O)c1csc(NC(=O)CCl)n1	inactive
C[C@H](O)C(=O)Nc1c(I)c(C(=O)NC(CO)CO)c(I)c(C(=O)NC(CO)CO)c1I	inactive
N/C(=N\N=C\c1ccc(Cl)cc1)N/N=C/c1ccc(Cl)cc1	inactive
CCOC(=O)c1ccc(OC(=O)CCCCCN=C(N)N)cc1	inactive
C[C@@H](C1=C(CCN(C)C)Cc2ccccc21)c1ccccn1	inactive
O[C@@H](COc1cccc2ncccc12)CN1CCN(C2c3ccccc3[C@@H]3[C@H](c4ccccc42)C3(F)F)CC1 (stereo partly specified)	inactive
CCC(=O)O[C@]1(C(=O)COC)[C@@H](C)C[C@H]2[C@@H]3CCC4=CC(=O)C=C[C@]4(C)C3(F)[C@@H](O)C[C@@]21C (stereo partly specified)	inactive
